In PubChem BioAssay AID1159580 (chemical genetic matrix, 2015):
Values joined by “and” are separate entries in the source; they are usually repeats but may differ in a detail not shown here. Identical values can stand only once. Out of some 5,500 compounds screened, about 2,000 (36%) were called active. Another 18% or so got no clear call; they are omitted. Rule as the data show it: active = normalized growth mostly below about 0.91 (no sharp cut-off); inconclusive = no clear call, values can overlap the other calls; inactive = mostly above about 0.92. The list shows a part of the results.

Experiment: chemical genetic growth profiling, strain panel (AID 1159580);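 also: tested at 20 µM; growth read once vehicle control cultures reached saturation at 30 °C; 1 = growth at the plate median or of vehicle wells; lower values mean less growth of the strain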
Settings: S. cerevisiae deletion strains, growth OD

Measured: normalized growth

O=C(O)CCCc1ccccc1
inactive: locus YAL021C, strain ccr4, stronger effect = lower value 0.962 | locus YAL026C, strain drs2, stronger effect = lower value 0.989 | locus YAL030W, strain snc1, stronger effect = lower value 0.988 | locus YBL061C, strain skt5, stronger effect = lower value 0.991 | locus YBR009C, strain hhf1, stronger effect = lower value 0.988 | locus YBR021W, strain FUR4, stronger effect = lower value 0.955 | locus YBR023C, strain chs3, stronger effect = lower value 0.994 | locus YBR171W, strain sec66, stronger effect = lower value 0.975 | locus YBR229C, strain ROT2, stronger effect = lower value 0.999 | locus YBR231C, strain swc5, stronger effect = lower value 1 | locus YBR279W, strain paf1, stronger effect = lower value 0.974 | locus YCL011C, strain gbp2, stronger effect = lower value 0.98 | locus YCL016C, strain dcc1, stronger effect = lower value 0.985 | locus YCL029C, strain bik1, stronger effect = lower value 0.982 | locus YCL069W, strain vba3, stronger effect = lower value 0.981 | locus YCR088W, strain abp1, stronger effect = lower value 0.973 | locus YDL005C, strain med2, stronger effect = lower value 0.979 | locus YDL035C, strain GPR1, stronger effect = lower value 1.01 | locus YDL040C, strain nat1, stronger effect = lower value 0.989 | locus YDL074C, strain BRE1, stronger effect = lower value 1 | locus YDL101C, strain DUN1, stronger effect = lower value 1 | locus YDL185W, strain tfp1, stronger effect = lower value 0.948 | locus YDL192W, strain arf1, stronger effect = lower value 0.996 | locus YDR001C, strain nth1, stronger effect = lower value 0.977 | locus YDR069C, strain doa4, stronger effect = lower value 1 | locus YDR101C, strain arx1, stronger effect = lower value 0.941 | locus YDR137W, strain rgp1, stronger effect = lower value 1 | locus YDR150W, strain NUM1, stronger effect = lower value 0.998 | locus YDR159W, strain sac3, stronger effect = lower value 0.981 | locus YDR162C, strain NBP2, stronger effect = lower value 1 | locus YDR195W, strain ref2 1.04 | locus YDR297W, strain sur2, stronger effect = lower value 0.991 | locus YDR318W, strain mcm21, stronger effect = lower value 0.986 | locus YDR334W, strain swr1, stronger effect = lower value 0.978 | locus YDR335W, strain msn5, stronger effect = lower value 0.988 | locus YDR388W, stronger effect = lower value 0.999 | locus YDR392W, strain spt3, stronger effect = lower value 0.963 | locus YDR502C, strain sam2, stronger effect = lower value 0.981 | locus YEL003W, strain gim4, stronger effect = lower value 0.986 | locus YEL037C, strain rad23, stronger effect = lower value 0.989 | locus YEL061C, strain CIN8 (second series), stronger effect = lower value 0.983 | locus YEL061C, strain CIN8, stronger effect = lower value 0.999 | locus YER015W, strain faa2, stronger effect = lower value 1 | locus YER016W, strain bim1, stronger effect = lower value 0.989 | locus YER110C, stronger effect = lower value 1 | locus YER111C, strain swi4, stronger effect = lower value 0.992 | locus YER155C, strain BEM2 (second series), stronger effect = lower value 1.01 | locus YER155C, strain BEM2, stronger effect = lower value 0.975 | locus YER167W, strain BCK2, stronger effect = lower value 1 | locus YFR010W, strain ubp6, stronger effect = lower value 0.997 | locus YGL078C, strain dbp3, stronger effect = lower value 0.933 | locus YGL086W, strain mad1, stronger effect = lower value 0.97 | locus YGL167C, strain pmr1, stronger effect = lower value 0.995 | locus YGL173C, strain kem1, stronger effect = lower value 0.997 | locus YGL227W, strain vid30, stronger effect = lower value 0.977 | locus YGL240W, strain doc1, stronger effect = lower value 1 | locus YGL248W, strain PDE1, stronger effect = lower value 0.997 | locus YGL253W, strain hxk2, stronger effect = lower value 0.974 | locus YGR135W, strain pre9, stronger effect = lower value 1.04 | locus YGR229C, strain SMI1, stronger effect = lower value 1.01 | locus YGR252W, strain gcn5, stronger effect = lower value 0.939 | locus YHR013C, strain ard1, stronger effect = lower value 1.01 | locus YHR027C, strain rpn1, stronger effect = lower value 1.01 | locus YHR079C, strain IRE1 (second series), stronger effect = lower value 0.975 | locus YHR094C, strain hxt1, stronger effect = lower value 0.995 | locus YHR129C, strain ARP1, stronger effect = lower value 0.993 | locus YHR142W, strain chs7, stronger effect = lower value 0.988 | locus YHR200W, strain rpn10, stronger effect = lower value 0.996 | locus YIL066C, strain RNR3, stronger effect = lower value 0.999 | locus YIL073C, strain SPO22, stronger effect = lower value 1.06 | locus YIR030C, strain dcg1, stronger effect = lower value 0.988 | locus YJL092W, strain hpr5, stronger effect = lower value 0.985 | locus YJL095W, strain BCK1 (second series), stronger effect = lower value 0.989 | locus YJL115W, strain asf1, stronger effect = lower value 0.986 | locus YJL129C, strain trk1, stronger effect = lower value 0.983 | locus YJL134W, strain LCB3, stronger effect = lower value 1.01 | locus YJL154C, strain vps35, stronger effect = lower value 0.976 | locus YJL164C, strain tpk1, stronger effect = lower value 0.987 | locus YJL166W, strain qcr8, stronger effect = lower value 0.992 | locus YJL168C, strain set2, stronger effect = lower value 0.998 | locus YJL187C, strain SWE1 (second series), stronger effect = lower value 0.99 | locus YJL187C, strain SWE1, stronger effect = lower value 0.99 | locus YJR043C, strain POL32, stronger effect = lower value 0.98 | locus YJR075W, strain HOC1, stronger effect = lower value 1.01 | locus YKL009W, strain mrt4, stronger effect = lower value 1 | locus YKL160W, strain elf1, stronger effect = lower value 0.969 | locus YKR001C, strain vps1, stronger effect = lower value 0.951 | locus YKR026C, strain gcn3, stronger effect = lower value 0.98 | locus YKR091W, strain srl3, stronger effect = lower value 0.98 | locus YLL001W, strain dnm1, stronger effect = lower value 0.995 | locus YLL026W, stronger effect = lower value 0.985 | locus YLL041C, strain sdh2, stronger effect = lower value 0.989 | locus YLR027C, strain aat2, stronger effect = lower value 0.984 | locus YLR039C, strain RIC1, stronger effect = lower value 1.01 | locus YLR058C, strain SHM2, stronger effect = lower value 1 | locus YLR102C, strain apc9, stronger effect = lower value 0.994 | locus YLR221C, strain rsa3, stronger effect = lower value 0.955 | locus YLR258W, strain gsy2, stronger effect = lower value 0.98 | locus YLR262C, strain YPT6 (second series), stronger effect = lower value 0.968 | locus YLR262C, strain YPT6, stronger effect = lower value 1.01 | locus YLR268W, strain sec22, stronger effect = lower value 0.985 | locus YLR320W, strain mms22, stronger effect = lower value 0.992 | locus YLR330W, strain CHS5, stronger effect = lower value 0.998 | locus YLR342W, strain FKS1 (second series), stronger effect = lower value 1.05 | locus YLR342W, strain FKS1, stronger effect = lower value 1.01 | locus YLR357W, strain rsc2, stronger effect = lower value 1 | locus YLR370C, strain arc18, stronger effect = lower value 0.977 | locus YLR371W, strain rom2, stronger effect = lower value 0.99 | locus YLR384C, strain iki3, stronger effect = lower value 0.989 | locus YLR418C, strain cdc73, stronger effect = lower value 1.02 | locus YML016C, strain PPZ1, stronger effect = lower value 1.01 | locus YML032C, strain rad52, stronger effect = lower value 0.982 | locus YML120C, strain ndi1, stronger effect = lower value 1 | locus YML124C, strain tub3, stronger effect = lower value 0.986 | locus YMR058W, strain fet3, stronger effect = lower value 0.989 | locus YMR078C, strain ctf18, stronger effect = lower value 0.992 | locus YMR125W, strain sto1, stronger effect = lower value 0.999 | locus YMR129W, stronger effect = lower value 0.978 | locus YMR205C, strain PFK2, stronger effect = lower value 0.972 | locus YMR223W, strain ubp8, stronger effect = lower value 1.02 | locus YMR231W, strain pep5, stronger effect = lower value 0.985 | locus YMR307W, strain GAS1, stronger effect = lower value 1.1 | locus YNL067W, strain RPL9B, stronger effect = lower value 0.981 | locus YNL071W, strain lat1, stronger effect = lower value 0.992 | locus YNL209W, strain ssb2, stronger effect = lower value 1.01 | locus YNL233W, strain BNI4, stronger effect = lower value 1 | locus YNL248C, strain rpa49, stronger effect = lower value 0.907 | locus YNL250W, strain rad50, stronger effect = lower value 0.925 | locus YNL271C, strain bni1, stronger effect = lower value 0.943 | locus YNL298W, strain CLA4, stronger effect = lower value 0.955 | locus YNL307C, strain MCK1, stronger effect = lower value 0.992 | locus YNL322C, strain KRE1 (second series), stronger effect = lower value 0.954 | locus YNR049C, strain mso1, stronger effect = lower value 0.975 | locus YNR052C, strain pop2, stronger effect = lower value 0.986 | locus YOL012C, strain htz1 1.62 | locus YOL147C, strain pex11, stronger effect = lower value 0.987 | locus YOR001W, strain rrp6, stronger effect = lower value 0.962 | locus YOR061W, strain CKA2, stronger effect = lower value 1 | locus YOR069W, strain VPS5, stronger effect = lower value 1 | locus YOR070C, strain gyp1, stronger effect = lower value 0.988 | locus YOR080W, strain dia2, stronger effect = lower value 0.994 | locus YOR083W, strain WHI5, stronger effect = lower value 0.975 | locus YOR106W, strain vam3, stronger effect = lower value 0.988 | locus YOR136W, strain idh2, stronger effect = lower value 0.976 | locus YOR144C, strain elg1, stronger effect = lower value 0.996 | locus YOR184W, strain ser1, stronger effect = lower value 0.988 | locus YOR265W, strain rbl2, stronger effect = lower value 0.989 | locus YOR270C, strain vph1, stronger effect = lower value 0.991 | locus YOR290C, strain snf2, stronger effect = lower value 0.962 | locus YOR316C, strain cot1, stronger effect = lower value 0.998 | locus YPL051W, strain arl3, stronger effect = lower value 0.988 | locus YPL055C, strain LGE1, stronger effect = lower value 0.963 | locus YPL078C, strain atp4, stronger effect = lower value 0.985 | locus YPL106C, strain sse1, stronger effect = lower value 0.969 | locus YPL240C, strain hsp82, stronger effect = lower value 0.988 | locus YPL241C, strain CIN2, stronger effect = lower value 1.01 | locus YPR119W, strain clb2, stronger effect = lower value 0.995 | locus YPR163C, strain tif3, stronger effect = lower value 0.983 | locus YPR167C, strain met16, stronger effect = lower value 0.99 | strain wtn01, stronger effect = lower value 0.995
0.998 (inactive) and 0.811 (active): locus YJL095W, strain BCK1, stronger effect = lower value
active: locus YHR079C, strain IRE1, stronger effect = lower value 0.801 | locus YIL125W, strain kgd1, stronger effect = lower value 0.892 | locus YJR066W, strain TOR1, stronger effect = lower value 0.795 | locus YKL068W, stronger effect = lower value 0.917 | locus YKL085W, strain MDH1 (second series), stronger effect = lower value 0.93 | locus YKL085W, strain MDH1, stronger effect = lower value 0.93 | locus YLR113W, strain HOG1, stronger effect = lower value 0.687 | locus YNL183C, strain NPR1, stronger effect = lower value 0.772 | locus YOR231W, strain MKK1, stronger effect = lower value 0.778 | locus YPL256C, strain CLN2, stronger effect = lower value 0.72 | locus YPR141C, strain kar3, stronger effect = lower value 0.896
1 (inactive) and 0.818 (active): locus YHR030C, strain SLT2, stronger effect = lower value
